Laboratory results taken from PubChem BioAssay AID488789 (Broad Institute, 2010).
Results with a measured potency or affinity are listed apart. Results filed as inconclusive are left out. The source made the active and inactive calls.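 Rule for the calls: active = samples whose fitted half-maximal inhibition concentration is no more than ten times the top valid dose tested; inconclusive = flat response between -70 and -30, or invalid curve fit; inactive = flat within 30 of zero, potency above limit, or signal rising.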

Biological target: Trypsin (Sus scrofa) (UniProt P00761)
Test: trypsin protease activity blockade – biochemical, quenched peptide fluorescence, cherry-pick, selectivity assay for Rce1 protease inhibitor project, dose response (AID 488789);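 note: more negative means stronger trypsin inhibition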
Details: porcine trypsin, quenched peptide cleavage fluorescence; series mostly up to 10 µM

Sequence of Trypsin (Sus scrofa) (P00761 whole entry, looked up): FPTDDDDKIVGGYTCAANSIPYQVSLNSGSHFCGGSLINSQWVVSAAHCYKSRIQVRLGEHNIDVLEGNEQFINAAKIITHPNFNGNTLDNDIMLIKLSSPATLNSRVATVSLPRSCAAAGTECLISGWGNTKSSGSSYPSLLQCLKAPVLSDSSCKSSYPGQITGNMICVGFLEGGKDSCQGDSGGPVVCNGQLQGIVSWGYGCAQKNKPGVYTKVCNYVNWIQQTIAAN

outcome, inactive:
Cc1nc(N2CCOCC2)c2cc(-c3ccccc3)sc2n1
CCOC(=O)C1CCCN(C(=O)CCn2nnnc2CN2CCOCC2)C1 (configuration not stated)
C/C(Cl)=C\Cn1c(O)c(N=NC(N)=S)c2cc(Br)ccc21
CN(C)S(=O)(=O)c1ccc(NC(=O)/C=C/c2ccccc2Cl)cc1
COc1cc2ccccc2cc1C(=O)N(CCN(C)C)c1nc2ccc(C)cc2s1
O=S(=O)(CC(CN1CCOCC1)N1CCOCC1)c1ccccc1 (configuration not stated)
CCOC(=O)c1cc2c(=O)[nH]ccc2nc1C
OC(CNCCC1C=Nc2ccccc21)Cn1c2ccc(Cl)cc2c2cc(Cl)ccc21 (configuration not stated)
O=C(COC(=O)c1ccc(S(=O)(=O)N2CCCC2)cc1)NCc1ccccc1
CC(C)CC(=O)NC(=S)Nc1ccc(S(=O)(=O)Nc2nccs2)cc1
CS(=O)(=O)Cc1ccc(C(=O)N(CCc2ccccc2)Cc2ccccc2)cc1
CN1c2ccc(C=O)c3c(C=O)ccc(c23)N(C)C1(C)C
Cc1cc(=O)n2ccccc2c1C#N
CCC(C)(C)c1ccc(OCCCC[n+]2cccc(C)c2C)c(C(C)(C)CC)c1
CC(=O)OCC(=O)[C@@]12OC3(CCCC3)O[C@@H]1C[C@H]1[C@@H]3CCC4=CC(=O)C=C[C@]4(C)[C@@]3(F)[C@@H](O)C[C@@]12C
CC(=O)N(C)c1ccc(NC(=O)/C=C/c2ccccc2Cl)cc1
COc1ccc(CN2CCN(C(c3ccc(F)cc3)c3ccc(F)cc3)CC2)c(OC)c1OC
O=C(O/N=C\c1ccc(N2CCCCC2)c([N+](=O)[O-])c1)c1cccc(C(F)(F)F)c1
Cc1cc(C)n(-c2nc3ccccc3c(=O)n2OCC(=O)N(C)C)n1
COc1ccc(C(CNC(=O)COc2cc(C)c(Cl)c(C)c2)N2CCCCC2)cc1 (configuration not stated)
N=c1c(C(=O)NCc2ccc(F)cc2)cc2c(=O)n3ccccc3nc2n1Cc1cccnc1
Cn1c(=O)c(C(=O)NCCO)c(O)c2ccccc21
CCNC(=S)NNC(=O)CCn1cc(C)cn1
Cc1ccc(-c2nc(Nc3ccc(N4CCOCC4)cc3)c3ccccc3n2)cc1
CCCCOC(=O)Nc1nc(C)c(C(=O)OCC)s1
CCO[C@@H]1OC(C(=O)N2CCN(Cc3ccccc3)CC2)=C[C@H](c2ccccc2)[C@H]1CCCO
COc1cccc(-c2nc(C#N)c(N3CCN(C(=O)c4ccco4)CC3)o2)c1
N/C(Cc1ccc([N+](=O)[O-])cc1)=N\OC(=O)c1ccc2ccccc2c1
N#CC(C#N)=C1NC(N)=C(C#N)C(c2ccccc2)=C1C#N
CCn1nnnc1SCC(=O)Nc1nc(C)c(C)s1
O=C(N/N=C/C1CC=CCC1)c1ccc(O)cc1O (configuration not stated)
CC(=O)c1ccc(-c2ccc(C(=O)N3CCC(C(N)=O)CC3)o2)cc1
CC(/C=N\NC(=O)CN1CCN(S(=O)(=O)c2ccc(C)cc2)CC1)=C\c1ccccc1
CCn1cc(/C=C(\NC(=O)c2ccccc2Cl)C(=O)N2CCOCC2)c2ccccc21
Cc1nc(N2CCOCC2)c2c(C)c(C(=O)Nc3ccccc3C(F)(F)F)sc2n1
COc1ccc(/C=N/NC(=O)c2ccc(Cl)cc2)cc1COC(C)=O
Cc1ccc(-c2cc3cccc[n+]3cc2-c2ccc(C)cc2)cc1
